MK inhibit – inhibitors of Streptococcus pneumoniae mevalonate kinase. purified MK, PK/LDH-coupled NADH absorbance 340 nm. AID 555. inhibition, % at 10 µM. 65,000 tested, 0.48% active;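 active means ranked among the strongest by inhibition in the single 10 µM screen, a fixed top-ranked set picked for dose follow-up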
Abs 340nm – absorbance at 340 nm; 65,000 tested, under 10 active; AID 708; fold change at 10 µM; compound absorbance at 340 nm, fold over control;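 active means at 10 µM dose, initial 340 nm absorbance at least 2 fold that of control wells; inactive means change under 2 fold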;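 further: initial absorbance extrapolated from kinetic A340 decline of NADH oxidation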
DPM-DC inhibit – S. pneumoniae DPM-DC inhibition. AID 556. calls only at 10 µM. 65,000 tested, 0.49% active. purified DPM-DC, PK/LDH coupled NADH fluorescence;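 active means the 320 compounds with the highest percent inhibition in the single-dose primary screen, excluding strongly autofluorescent ones, cut at about 32% in these data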;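 further: kinetic rate of NADH fluorescence loss reporting ADP formed by the decarboxylase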
Fluor 339 460 – intrinsic fluorescence of library compounds, ex339/em460 – biochemical, MLSMR library, data from DPM-DC assay, artefact control, profiling panel | compound autofluorescence, ex339/em460 nm, NADH buffer; active compounds read high; 1 = no-compound wells, NADH background | fluorescence fold increase at 10 µM | 65,000 tested, 5.5% active | AID 709;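 active means at 10 µM, mean starting fluorescence two-fold or more over control wells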;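 further: signal is the first read of a kinetic run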
NADH coupling – inhibition of NAD/NADH coupling enzymes, library profiling | coupled PK/LDH NADH assays, four targets | IC50, µM (titrated, usually from 10 µM), for inactives: at the top dose inhibition | 65,000 tested, 0.02% active | AID 774;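 active means single-dose screening hits from any of four coupled enzyme assays that gave an IC50 when retested across doses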;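 further: the DPM-DC format reads NADH fluorescence rather than 340 nm absorbance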
PMK inhibit – blocks S. pneumoniae phosphomevalonate kinase. purified PMK, PK/LDH-coupled NADH absorbance 340 nm. inhibition, % at 10 µM. 65,000 tested, 0.49% active. AID 539;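 active means top-ranked compounds by inhibition in the single 10 µM screen, taking a fixed number of the strongest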;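 further: 0% = full reaction with DMSO carrier and 100% = background rate without enzyme reaction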
The depositor's hits bear a star. This is a sample that favours compounds with a hit; in the whole collection about 6.8% have one here.

For Cc1ccnc(NC(=O)CCC(=O)N(CC(=O)NCC2CCCO2)Cc2ccc(F)cc2)c1 (stereo not drawn) the results were MK inhibit 10, Abs 340nm 0.97, DPM-DC inhibit inactive, Fluor 339 460 1.1, NADH coupling 10% and PMK inhibit 21.
Screening CCc1cc2c(C)cc(=O)oc2cc1OC(=O)C1CCCN1C(=O)OC(C)(C)C (stereo not drawn) returned MK inhibit 10, Abs 340nm 1, Fluor 339 460 4.9*, NADH coupling 11% and PMK inhibit 11.
`O=C(NCc1ccccc1)C1C2C=CC3(CN(Cc4cccnc4)C(=O)C13)O2` (stereo not drawn) gave MK inhibit 0, Abs 340nm 0.99, DPM-DC inhibit inactive, Fluor 339 460 0.98, NADH coupling 11% and PMK inhibit 27*.
For Cc1ccc2cccc(S(=O)(=O)Nc3ccc4c(c3)OCO4)c2n1 the results were MK inhibit 6, Abs 340nm 0.99, DPM-DC inhibit inactive, Fluor 339 460 1.1, NADH coupling 6% and PMK inhibit 9.
Screening CC(C)Cn1nc(NC(=O)C2CCCO2)c2cc3ccccc3nc21 (stereo not drawn) returned MK inhibit 7, Abs 340nm 1.1, DPM-DC inhibit inactive, Fluor 339 460 2.1*, NADH coupling 6% and PMK inhibit 2.
Screening O=c1c2cnn(-c3ccc(F)cc3)c2ncn1Cc1ccccn1 returned MK inhibit 2, Abs 340nm 1, DPM-DC inhibit inactive, Fluor 339 460 1.1, NADH coupling 1% and PMK inhibit 2.
For COc1ccccc1CNC(=O)COc1ccccc1OC the results were MK inhibit 6, Abs 340nm 1, DPM-DC inhibit inactive, Fluor 339 460 1.1, NADH coupling 4% and PMK inhibit 3.
`COC(=O)c1ccc(CSc2nc(C)nc3c2c(=O)n(C)c(=O)n3C)o1` gave MK inhibit 5, Abs 340nm 1.1, DPM-DC inhibit inactive, Fluor 339 460 1.1, NADH coupling 2% and PMK inhibit 0.
For CN1CCN(CCNC(=O)c2cc3c(=O)n(C)c4ccccc4c3n2C)CC1 the results were MK inhibit 3, Abs 340nm 1.1, DPM-DC inhibit active, Fluor 339 460 1.8, NADH coupling 18% and PMK inhibit 14.
`O=C(O)c1cc(-c2ccco2)[nH]n1` gave MK inhibit 1, Abs 340nm 1, DPM-DC inhibit inactive, Fluor 339 460 1.1, NADH coupling 2% and PMK inhibit 6.
CC(NC(=O)Nc1ccc(O)cc1)(C(F)(F)F)C(F)(F)F was read as MK inhibit 0, Abs 340nm 1, DPM-DC inhibit inactive, Fluor 339 460 1.1, NADH coupling 1% and PMK inhibit 4.
Screening Cc1ccc(C)c(Cn2c(CN(C)Cc3ccccc3)nc3c2c(=O)n(C)c(=O)n3C)c1 returned MK inhibit 0, Abs 340nm 1, DPM-DC inhibit inactive, Fluor 339 460 1.1, NADH coupling 3% and PMK inhibit 9.
O=C(c1ccco1)N1CCN(c2ncnc3c(-c4ccccc4)nsc23)CC1 was read as MK inhibit 7, Abs 340nm 1, DPM-DC inhibit inactive, Fluor 339 460 1.4, NADH coupling 8% and PMK inhibit 9.
Screening CCOc1ccccc1Nc1nc2ccccc2n2cnnc12 returned MK inhibit 10, Abs 340nm 1.1, Fluor 339 460 2.1*, NADH coupling 13% and PMK inhibit 15.
CSC1=NC(NCCCO)c2c(sc3c2CC(C)(C)OC3)N1 (stereo not drawn) was read as MK inhibit 8, Abs 340nm 1, DPM-DC inhibit inactive, Fluor 339 460 2.9*, NADH coupling 10% and PMK inhibit 7.
COc1ccc2nc(NC(=O)C3CCCN(S(=O)(=O)c4cccc5nsnc45)C3)sc2c1 (stereo not drawn) was read as MK inhibit 7, Abs 340nm 0.98, DPM-DC inhibit inactive, Fluor 339 460 1, NADH coupling 4% and PMK inhibit 8.
`CCC(=O)N(CCc1ccccc1C)Cc1cc2cc3c(cc2[nH]c1=O)OCO3` gave MK inhibit 9, Abs 340nm 1.1, Fluor 339 460 3.8*, NADH coupling 11% and PMK inhibit 13.
For CCOCCCn1c(=N)c(C(N)=S)cc2c(=O)n3cccc(C)c3nc21 the results were MK inhibit 4, Abs 340nm 1.2, DPM-DC inhibit inactive, Fluor 339 460 1.9, NADH coupling 9% and PMK inhibit 1.
COc1cc2ccccc2cc1C(=O)OCC(=O)N1CCOCC1 was read as MK inhibit 0, Abs 340nm 1, Fluor 339 460 5.1*, NADH coupling 7% and PMK inhibit 13.
`COc1cc2[nH]c(=O)n(CCCC(=O)N3CC=C(c4ccccc4)CC3)c(=O)c2cc1OC` gave MK inhibit 17, Abs 340nm 1.1, DPM-DC inhibit inactive, Fluor 339 460 1.5, NADH coupling 7% and PMK inhibit 0.
Screening COc1ccccc1-n1c(=O)[nH]c2c(C(N)=O)nc(-c3cccnc3)nc21 returned MK inhibit 2, Abs 340nm 1, Fluor 339 460 2.5*, NADH coupling 3% and PMK inhibit 8.
`O=C1c2ccccc2NC(c2ccccc2)N1Cc1ccco1` (stereo not drawn) gave MK inhibit 8, Abs 340nm 1, Fluor 339 460 2.2*, NADH coupling 5% and PMK inhibit 1.
`CCOC(=O)N1CCC(NC(=O)c2cc3c(-c4ccc(OC)c(OC)c4)nn(C)c3s2)CC1` gave MK inhibit 8, Abs 340nm 1.1, DPM-DC inhibit inactive, Fluor 339 460 2.4*, NADH coupling 11% and PMK inhibit 7.
Screening COc1ccc(OC)c(C2=NO[C@@H]3C(=O)N(c4cc(Cl)ccc4OC)C(=O)[C@H]23)c1 returned MK inhibit 7, Abs 340nm 1.1, DPM-DC inhibit inactive, Fluor 339 460 2*, NADH coupling 11% and PMK inhibit 14.
`CC(=O)Nc1nc2n(n1)C(c1ccc(Cl)cc1)C=C(C)N2` (stereo not drawn) gave MK inhibit 0, Abs 340nm 1, Fluor 339 460 4.9*, NADH coupling 10% and PMK inhibit 20.
`O=C1c2ccccc2NC(c2ccncc2)N1c1ccccn1` (stereo not drawn) gave MK inhibit 0, Abs 340nm 1.1, Fluor 339 460 2.1*, NADH coupling 0% and PMK inhibit 0.
N#Cc1sc2nc3c(c(-c4ccco4)c2c1N)CCCC3 was read as MK inhibit 11, Abs 340nm 1, DPM-DC inhibit inactive, Fluor 339 460 1.3, NADH coupling 6% and PMK inhibit 6.
CCOC(=O)Oc1ccc2oc(=O)cc(C)c2c1 was read as MK inhibit 9, Abs 340nm 1, DPM-DC inhibit inactive, Fluor 339 460 1.1, NADH coupling 4% and PMK inhibit 2.
Cc1cc2nc(-c3ccc(SCC(=O)N4CCN(C(=O)c5ccco5)CC4)nc3)[nH]c2cc1C was read as MK inhibit 11, Abs 340nm 1.3, Fluor 339 460 4.4*, NADH coupling 9% and PMK inhibit 7.
